As usually defined, the AC50 is the midpoint of the concentration-response curve, whichever way the signal moves.

Inconclusive results are not listed. Calls of active or inactive are those of the source. The calls were made as follows: active = hit-call score of the fitted dose curve at least 0.9, where 1 is the maximum; inconclusive = response in the unintended direction; inactive = score below 0.9.

This test deals with TPO (gene 7173). As to the kind of experiment: CCTE_GLTED_hTPO: CCTE's human Thyroperoxidase (hTPO) Inhibition Assay, Great Lakes Toxicology and Ecology Division (GLTED) Lab. On the procedure:
CCTE_GLTED_hTPO is a cell-free, single-readout assay designed to test the inhibitory activity of chemicals toward human thyroperoxidase (TPO) protein. Uninhibited enzyme converts Amplex UltraRed to a fluorescent product. Measurements were taken 0.5 hour after chemical dosing in a 96-well plate. CCTE_GLTED_hTPO is the assay component measured from the CCTE_GLTED_hTPO assay. It is designed to make measurements of enzyme activity, a form of enzyme reporter, as detected with […] by Fluorescence technology.Data from the assay component CCTE_GLTED_hTPO was analyzed at the assay endpoint CCTE_GLTED_hTPO in the positive analysis fitting direction relative to DMSO as the negative control and baseline of activity. Using a type of enzyme reporter (the Amplex UltraRed assay), loss-of-signal activity can be used to understand decreased peroxidase activity in the presence of excess […]. To generalize the intended target to other relatable targets, this assay endpoint is annotated to the 'oxidoreductase' intended target family, where the subfamily is 'peroxidase'.
[…]
For the molecule `O=S(=O)(O)C(F)(F)C(F)(F)C(F)(F)C(F)(F)C(F)(F)C(F)(F)C(F)(F)C(F)(F)F`, the AC50 was 285 µM (active).
In the case of `O=C(O)C(F)(F)C(F)(F)C(F)(F)C(F)(F)C(F)(F)C(F)(F)C(F)(F)C(F)(F)F`, the result was inactive.
In the case of `O=C(O)C(F)(OC(F)(F)C(F)(F)C(F)(F)F)C(F)(F)F` (stereo not drawn), the AC50 was 40.2 µM (active).
